The assay concerns the target Muscarinic acetylcholine receptor M5 (Homo sapiens) (UniProt P08912). Description: M5 muscarinic receptor negative allosteric modulators, cell-based, single concentration, human M5 (AID 743025). As to conditions: CHO-K1 hM5, ACh EC80 calcium flux, Fluo-4; at 10 µM; active compounds read low. A general note: Calcium assays in cells follow changes in intracellular calcium, usually with a dye or a luminescent sensor.

The structures appear in SMILES notation. Unmarked numbers belong to inactive results.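 Rule for the calls: active = IC50 below 10 µM at human M5 in a calcium flux test, acting as a negative modulator; inactive = the rest.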

Chain of Muscarinic acetylcholine receptor M5 (Homo sapiens) (P08912 whole entry, looked up): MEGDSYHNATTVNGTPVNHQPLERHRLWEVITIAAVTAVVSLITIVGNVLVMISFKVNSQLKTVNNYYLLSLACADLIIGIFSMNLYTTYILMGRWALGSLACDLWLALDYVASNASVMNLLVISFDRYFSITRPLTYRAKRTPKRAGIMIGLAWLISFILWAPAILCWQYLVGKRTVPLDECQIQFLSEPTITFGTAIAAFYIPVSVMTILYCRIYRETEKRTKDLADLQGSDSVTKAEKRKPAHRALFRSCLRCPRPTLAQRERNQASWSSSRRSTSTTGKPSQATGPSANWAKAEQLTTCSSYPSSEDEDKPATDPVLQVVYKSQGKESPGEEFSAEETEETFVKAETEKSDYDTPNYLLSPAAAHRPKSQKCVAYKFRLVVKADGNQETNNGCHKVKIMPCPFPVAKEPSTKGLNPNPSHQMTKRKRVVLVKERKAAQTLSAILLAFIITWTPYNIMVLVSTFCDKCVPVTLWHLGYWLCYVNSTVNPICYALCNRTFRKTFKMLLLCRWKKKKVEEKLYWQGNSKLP

`O=C1c2ccccc2C2(c3ccc(Cl)cc3)NCCN12` (configuration not stated): the activity remaining was 78.7%.

With `O=C1c2ncccc2C2(c3ccccc3)NCCN12` (configuration not stated), the activity remaining is 67.2%.

The record behind these values is PubChem BioAssay AID743025 (Vanderbilt Specialized Chemistry Center, 2013).
